Screening data: PubChem BioAssay, several laboratories
DAX1 inh-1 – blocks DAX1 repression of SF-1 activated StAR promoter | 1.1% of 370,000 active | inhibition, % at 6.8 µM | AID 652010 | HEK293T StAR-luciferase reporter, SF-1/DAX-1 repression relief;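 active = inhibition above the mean over all tested compounds plus 3 SD, cut at about 3.6% in these data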;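 note: higher inhibition means more luminescence from relief of DAX-1 repression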
DAX1 inh-2 – inhibitors of human orphan nuclear receptor DAX1 (NR0B1); P51843; HEK293 Gal4-DAX1 luciferase reporter, luminescence; inhibition, % at 6.75 µM; 0.99% of 340,000 active; AID 504766;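 active = inhibition above the mean over all tested compounds plus 3 SD, cut at about 4.2% in these data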;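 note: inhibition shows as a rise in luminescence from relieved DAX1 repression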
Target sequence (P51843 207-470 limits assumed): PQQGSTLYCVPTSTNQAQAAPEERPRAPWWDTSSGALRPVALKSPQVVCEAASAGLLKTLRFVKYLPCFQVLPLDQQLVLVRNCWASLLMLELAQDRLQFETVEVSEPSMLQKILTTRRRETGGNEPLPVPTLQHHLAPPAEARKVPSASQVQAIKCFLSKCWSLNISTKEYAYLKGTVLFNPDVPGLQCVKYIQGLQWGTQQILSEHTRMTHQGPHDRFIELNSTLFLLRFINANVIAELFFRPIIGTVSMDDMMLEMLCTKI
hgDAF-12 ag – hgDAF-12 agonism, primary luciferase screen; HEK293 GAL4-hgDAF12 UAS-luciferase reporter, agonist luminescence; normalized to butyrate control; activation, % at 6.8 µM; 1.8% of 370,000 active; AID 687014;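 active = activation above a cutoff set at the mean of all screened compounds plus 3 SD, cut at about 10% in these data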
ssDAF-12 act – S. stercoralis DAF-12 activation, primary screen; HEK293 ssDAF-12/GRIP1 lit1-tk-luc reporter, luminescence; % of 3 µM dafachronic acid response; activation, % at 6.8 µM; 1% of 370,000 active;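 active = activation above the mean over all tested compounds plus 3 SD, cut at about 0.9% in these data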
hcDAF12 agonist – activates DAF-12 receptor from parasite H. contortus. 1.4% of 370,000 active. activation, % at 6.8 µM. HEK293 hcDAF-12 lit1-tk-luc reporter, luminescence; 0% DMSO, 100% Δ7-dafachronic acid;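 active = activation above the mean of all tested compounds plus 3 SD, cut at about 5.5% in these data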
PolyA inh – yeast polyadenylation inhibition. 0.02% of 300,000 active. S. cerevisiae SKY197-pL101 polyadenylation reporter, beta-gal luminescence; efflux-impaired pdr1/pdr3 knockout yeast; score 100 = 6 SD above DMSO. activity score, % at 12 µM;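 active = lowest replicate activity score at least 50, where 100 means six control SD above control mean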;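 note: yeast exposed to compound for 9 h at 30 °C; higher score means more reporter readthrough which indicates perturbed polyadenylation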
hgDAF12 conf – confirmation of H. glycines DAF-12 agonists. HEK293 GAL4-hgDAF12 luciferase reporter, agonist mode; percent of butyrate response. AID 743050. 80% of 3,300 active. activation, % at 6.8 µM. shares compounds with hgDAF-12 ag;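 active = mean activation over triplicate wells above the hit cutoff derived from the earlier primary screen, cut at about 11% in these data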
LXR ag 2 – activates human LXR-beta, counter-screen for DAF-12 agonists | shares compounds with hgDAF-12 ag | HEK293 Gal4-LXR luciferase reporter, 24 h | 3,300 tested, under 10 active | activation, % at 6.8 µM;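 active = mean activation of the triplicate above a set limit carried over from the primary screen, none filed active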
Target sequence (P55055 whole entry, looked up, the tested form may be a part): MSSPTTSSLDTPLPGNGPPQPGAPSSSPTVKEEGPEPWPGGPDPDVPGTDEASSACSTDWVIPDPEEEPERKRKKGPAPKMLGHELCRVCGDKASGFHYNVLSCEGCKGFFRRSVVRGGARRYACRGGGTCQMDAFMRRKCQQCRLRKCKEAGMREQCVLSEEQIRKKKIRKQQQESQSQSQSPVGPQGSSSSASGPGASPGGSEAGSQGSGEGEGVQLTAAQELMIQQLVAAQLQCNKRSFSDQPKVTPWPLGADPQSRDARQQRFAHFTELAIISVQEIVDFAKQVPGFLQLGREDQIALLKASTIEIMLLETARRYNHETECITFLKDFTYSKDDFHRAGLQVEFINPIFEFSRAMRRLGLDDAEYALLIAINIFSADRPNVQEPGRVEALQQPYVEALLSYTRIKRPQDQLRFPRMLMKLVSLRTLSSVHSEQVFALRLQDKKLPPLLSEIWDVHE
Each line names hits and unclear results; the compound was inactive in the other large screens (follow-up assays come after a bar, where shown). The list is not random: actives were taken first. Their share in the collection is about 4.1%.

COc1ccc(CN(C(=O)c2cccs2)c2ccccc2)cc1	none
Cc1ccc2ncccc2c1	none (no result: PolyA inh)
CCCSc1nn2c(=O)c3ccccc3nc2s1	hgDAF-12 ag 15 | hgDAF12 conf 16 | LXR ag 2 inactive
CSCC(=O)Nc1nc(-c2ccc3c(c2)OCCO3)cs1	hgDAF-12 ag 16.6 | hgDAF12 conf 14.3 | LXR ag 2 inactive
CC(c1ccc(NC(=O)OC(C)(C)C)cc1)c1cn(C)c2ccccc12 (centres undefined)	hgDAF-12 ag 14, hcDAF12 agonist 5.7 (no result: DAX1 inh-2, PolyA inh) | hgDAF12 conf inactive | LXR ag 2 inactive
Fc1ccc(-n2nnc(-c3ccccc3)n2)cc1	none
CC(Oc1cccnc1[N+](=O)[O-])C(=O)Nc1ccc(Cl)cn1 (centres undefined)	none (no result: PolyA inh)
CCC(=O)c1ccc(OCc2ccccc2)c(OC)c1	DAX1 inh-2 4.7, hgDAF-12 ag 14 | hgDAF12 conf inactive | LXR ag 2 inactive
CCOC(=O)[C@@]12CCCC3=C1N(CCC3)C(=O)[C@H]2CC(=O)N1CCCC1	none (no result: DAX1 inh-2, PolyA inh)
CCC1(CC)NC(=O)N(CC(=O)NCc2ccc3c(c2)OCO3)C1=O	none
C/C(=N/NC(=O)c1cc(C2CC2)[nH]n1)c1cccs1	DAX1 inh-1 3.8, hgDAF-12 ag 14.8, hcDAF12 agonist 5.7 | hgDAF12 conf inactive | LXR ag 2 inactive
CCOC(=O)/C=C/c1cccc(OC)c1O	DAX1 inh-1 3.8, hgDAF-12 ag 14.2 (no result: DAX1 inh-2, PolyA inh) | hgDAF12 conf 13.7 | LXR ag 2 inactive
Cc1cc(C(=O)CSc2nncn2C)c(C)n1-c1ccccc1	hgDAF-12 ag 15.8 | hgDAF12 conf 15.7 | LXR ag 2 inactive
O=[N+]([O-])c1ccccc1N=Nc1c(O)[nH]c2ccc(F)cc12	none (no result: PolyA inh)
CC(=O)c1ccc(-c2cnc3c(NC=O)cc(-c4ccc(N5CCN(C)CC5)cc4)cn23)cc1	hgDAF-12 ag 17 (no result: DAX1 inh-2, PolyA inh) | hgDAF12 conf inactive | LXR ag 2 inactive
Nc1cc2c(cc1Cl)-c1ccccc1C2=NO	hgDAF-12 ag 16 (no result: PolyA inh) | hgDAF12 conf inactive | LXR ag 2 inactive
O=C(Nc1cccc2c1C(=O)NC2=O)c1ccccc1[N+](=O)[O-]	none
O=C(COCc1ccncc1)N1CCN(c2ccc(F)cc2Cl)CC1	none (no result: DAX1 inh-2, PolyA inh)
Cc1ccn2cc(-c3cnoc3C)nc2c1	none
S=C(c1ccc(-c2cccc(Cl)c2)o1)N1CCCCC1	DAX1 inh-1 4.2, hgDAF-12 ag 26.7, ssDAF-12 act 1.1, hcDAF12 agonist 6.3 | hgDAF12 conf 21.1 | LXR ag 2 inactive
COC(=O)c1sc(SC)c(S(=O)(=O)C(C)C)c1N/N=C(\C#N)C(=O)c1ccccc1	none
CC1CCc2c(C(=O)NCc3ccccn3)csc2C1 (centres undefined)	hgDAF-12 ag 17 | hgDAF12 conf inactive | LXR ag 2 inactive
Cc1ccc(C(=O)NCCc2ccc(F)cc2)s1	hgDAF-12 ag 17 | hgDAF12 conf 17 | LXR ag 2 inactive
CC(=O)Nc1cccc(-c2csc(Nc3ccc(Cl)cn3)n2)c1	DAX1 inh-1 3.8, DAX1 inh-2 5.9, hgDAF-12 ag 13 | hgDAF12 conf 13 | LXR ag 2 inactive
COc1ccc(C(C#N)N2N=C(C)CC2c2ccccc2)cc1 (centres undefined)	none
N#C/C(=N\Nc1ccccc1)C(=N)N1CCOCC1	none
COC(=O)C1CN(Cc2cn(Cc3ccc(F)cc3)nn2)CCS(=O)(=O)N1Cc1ccccc1 (centres undefined)	none (no result: DAX1 inh-2, PolyA inh)
COc1ccc(C(=O)N/N=C(/C)c2cccc(NC(=O)c3ccccc3F)c2)cc1	none
Clc1ccc(-c2cc3nc(NCc4cccc(Cl)c4)ccn3n2)cc1	DAX1 inh-1 3.9, hgDAF-12 ag 14.4 (no result: DAX1 inh-2, PolyA inh) | hgDAF12 conf 16.6 | LXR ag 2 inactive
CCC/C(=N/NC(=O)c1cccc(Cl)c1)c1ccccc1	hgDAF-12 ag 17 | hgDAF12 conf inactive | LXR ag 2 inactive
CC(=O)Nc1cccc(-c2cn3ccc(C)cc3n2)c1	DAX1 inh-1 3.9, hgDAF-12 ag 14 | hgDAF12 conf 12 | LXR ag 2 inactive
CCc1ccccc1NC(=S)N(CCCN1CCOCC1)Cc1cccs1	none
O=C(N/N=C/c1c[nH]c2ccccc12)c1ccn(Cc2ccc(Cl)cc2Cl)n1	none
c1csc(-c2nc(-c3ccc(-c4ccon4)s3)no2)c1	hgDAF-12 ag 17 | hgDAF12 conf 17 | LXR ag 2 inactive
CN(C(=O)c1cccc(COc2ccc(Cl)cc2Cl)c1)c1ccccc1	hgDAF-12 ag 13.4 | hgDAF12 conf 12.7 | LXR ag 2 inactive
COc1ccc(C2=NOC(CNC(N)=S)C2)cc1 (centres undefined)	DAX1 inh-2 4.5, hgDAF-12 ag 13 | hgDAF12 conf 15 | LXR ag 2 inactive
Cc1cc(C)c(C(=O)COc2cccnc2[N+](=O)[O-])cc1C	none (no result: PolyA inh)
COc1ccc(OCc2cc(C(=O)NC3Cc4ccccc4C3)no2)c(Cl)c1	hgDAF-12 ag 14.5 | hgDAF12 conf inactive | LXR ag 2 inactive
CN1CCN(c2ccc(-c3cc(NC=O)c4ncc(-c5ccc(F)c(Cl)c5)n4c3)cc2)CC1	none (no result: DAX1 inh-2, PolyA inh)
CCN(CC)c1ccc(N=Nc2ncn[nH]2)cc1	hgDAF-12 ag 15.1 (no result: DAX1 inh-2) | hgDAF12 conf inactive | LXR ag 2 inactive
COc1ccc(OCCCSc2ncccn2)cc1	hgDAF-12 ag 14 | hgDAF12 conf 11 | LXR ag 2 inactive
O=S(=O)(c1ccc(NC(=S)Nc2ccc3c(c2)OCO3)cc1)N1CCOCC1	none
C/C(=N\NC(=O)c1ccco1)c1ccc(NC(=O)c2ccccc2)cc1	hgDAF-12 ag 13.9 | hgDAF12 conf inactive | LXR ag 2 inactive
COc1ccc(S[C@]2(C(=O)N3CCCC3)CC(=O)N(C(=O)Nc3ccc(C)c(Cl)c3)[C@@H]2c2ccc(OC)cc2)cc1	none (no result: DAX1 inh-2, PolyA inh)
NCCC(=O)Nc1ccc(Cl)cc1C(=O)c1ccc[nH]1	none (no result: DAX1 inh-1, DAX1 inh-2, PolyA inh)
CCn1cnc2cc(NC(=O)c3ccc(C)cc3)ccc21	hgDAF-12 ag 14 | hgDAF12 conf 11 | LXR ag 2 inactive
CCCCN1CN2Cc3ccccc3C2CS1(=O)=O (centres undefined)	none (no result: DAX1 inh-2, PolyA inh)
COc1ccc(C)cc1NC(=O)CSc1nnc(-c2ccc(Br)cc2)o1	none
COC(=O)[C@]12C[C@H](CC(=O)N3CCC(c4ccccc4)CC3)C(=O)N(Cc3ccc(Cl)cc3Cl)C1=C[C@H](COCc1ccccc1)O[C@@H]2C	none (no result: DAX1 inh-2, PolyA inh)
